# The full ranking holds about 2,900 compounds; the median of “NF-kB SEAP reporter activity, fold change vs agonist alone” is about 0.99, and the highest 2% start at about 2.6. The sample as a whole holds a higher share of the highest values than the screen did.
# How the values were obtained:
# [1] = tested on: RAW-Dual; assay: NF-kB SEAP reporter activity, fold change vs agonist alone; higher = enhanced NF-kB activity
# Outline: (§1)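 RAW-Dual macrophages were seeded in DMEM at 50,000 cells/well in 384-well plates, given 50 nL of library stock by pin tool, and given a PRR agonist 1 h later. Plates were held at 37 °C, 5% CO2 for 20 hours, after which supernatant was read for IRF by QuantiLuc luminescence and for NF-κB by QuantiBlue absorbance at 620 nm. Reporter activity is expressed as fold change over wells that received agonist alone. A well was called cytotoxic when IncuCyte confluency fell below 70% of agonist controls in both mask sets.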
# [2] = tested on: RAW-Dual; assay: NF-kB SEAP reporter activity, fold change vs agonist alone; cytotoxicity flag (confluency mask): not cytotoxic; higher = enhanced NF-kB activity
# Outline: as §1
# [3] = tested on: RAW-Dual; assay: NF-kB SEAP reporter activity, fold change vs agonist alone; cytotoxicity flag (confluency mask): cytotoxic (confluency <70% of control); higher = enhanced NF-kB activity
# Outline: as §1
# [4] = library stock concentration (final ~1000-fold dilution): 10 mM, cytotoxicity flag (confluency mask): not cytotoxic, agonist: Imiquimod (TLR7) […]
# [5] = library stock concentration (final ~1000-fold dilution): 10 mM, cytotoxicity flag (confluency mask): not cytotoxic, agonist: MPLA (TLR4) […]
# [6] = agonist: ODN 1826 (TLR9) 0.5 ug/mL
# [7] = agonist: Pam2CSK4 (TLR2/6) 0.1 ug/mL
# [8] = agonist: Pam3CSK4 (TLR2/1) 0.1 ug/mL
# [9] = library stock concentration (final ~1000-fold dilution): 10 mM, cytotoxicity flag (confluency mask): cytotoxic (confluency <70% of control), agonist: Imiquimod (TLR7) […]
# [10] = library stock concentration (final ~1000-fold dilution): 10 mM, cytotoxicity flag (confluency mask): cytotoxic (confluency <70% of control), agonist: MPLA (TLR4) […]
structure (smiles),measurement,setting,value
Cc1ccc(CNc2ncnc3ccc(-c4ccc(CO)o4)cc23)o1,NF-kB SEAP reporter activity,[1]; [4],1.07
same,NF-kB SEAP reporter activity,[1]; [5],1.24
Nc1ccc2ncnc(NCCc3ccc(Oc4ccccc4)cc3)c2c1,NF-kB SEAP reporter activity,[1]; [4],1.46
N#Cc1ccc2ncnc(NCCc3ccccc3)c2c1 (library stock concentration (final ~1000-fold dilution): 10 mM),NF-kB SEAP reporter activity,[2]; agonist: LPS (TLR4) 0.1 ug/mL,2.76
same,NF-kB SEAP reporter activity,[2]; [6],1.15
same,NF-kB SEAP reporter activity,[2]; [7],1.51
same,NF-kB SEAP reporter activity,[2]; [8],1.76
Cc1ccc(CNc2ncnc3ccc(-c4ccc(CO)o4)cc23)o1 (library stock concentration (final ~1000-fold dilution): 10 mM),NF-kB SEAP reporter activity,[2]; agonist: LPS (TLR4) 0.1 ug/mL,1.16
same,NF-kB SEAP reporter activity,[2]; [6],1.35
same,NF-kB SEAP reporter activity,[2]; [7],1.21
same,NF-kB SEAP reporter activity,[2]; [8],1.4
O=C(Nc1ccc(Cl)cc1)c1cc2ccccc2cc1OP(=O)(O)O,NF-kB SEAP reporter activity,[1]; [4],0.877
same,NF-kB SEAP reporter activity,[1]; [5],1.04
O=C(Nc1ccc(Cl)cc1)c1cc2ccccc2cc1OP(=O)(O)O (library stock concentration (final ~1000-fold dilution): 10 mM),NF-kB SEAP reporter activity,[2]; agonist: LPS (TLR4) 0.1 ug/mL,1.08
same,NF-kB SEAP reporter activity,[2]; [6],0.965
same,NF-kB SEAP reporter activity,[2]; [7],0.931
same,NF-kB SEAP reporter activity,[2]; [8],0.763
N=C(N)NCCCC1NC(=O)C(CCCCN)NC(=O)C(Cc2ccccc2)NC(=O)C(CC(=O)O)NC(=O)CNC1=O.O=C(O)C(F)(F)F (centres undefined) (library stock concentration (final ~1000-fold dilution): 10 mM),NF-kB SEAP reporter activity,[2]; agonist: LPS (TLR4) 0.1 ug/mL,1.07
same,NF-kB SEAP reporter activity,[2]; [6],0.955
same,NF-kB SEAP reporter activity,[2]; [7],1.13
same,NF-kB SEAP reporter activity,[2]; [8],0.988
N=C(N)NCCCC1NC(=O)C(CCCCN)NC(=O)C(Cc2ccccc2)NC(=O)C(CC(=O)O)NC(=O)CNC1=O.O=C(O)C(F)(F)F (centres undefined),NF-kB SEAP reporter activity,[1]; [4],0.934
same,NF-kB SEAP reporter activity,[1]; [5],1.07
COc1ncc(-c2cc(-c3ncc(CN4CC(C)OC(C)C4)o3)c3cn[nH]c3c2)cc1NS(C)(=O)=O (centres undefined) (library stock concentration (final ~1000-fold dilution): 10 mM),NF-kB SEAP reporter activity,[3]; agonist: LPS (TLR4) 0.1 ug/mL,5.18
same,NF-kB SEAP reporter activity,[3]; [6],0.639
same,NF-kB SEAP reporter activity,[3]; [7],1.01
same,NF-kB SEAP reporter activity,[3]; [8],1.39
COc1ncc(-c2cc(-c3ncc(CN4CC(C)OC(C)C4)o3)c3cn[nH]c3c2)cc1NS(C)(=O)=O (centres undefined),NF-kB SEAP reporter activity,[1]; [9],0.604
same,NF-kB SEAP reporter activity,[1]; [10],2.18
CN(CCNCc1cn(Cc2ccc(Cl)cc2)nn1)CCNc1ccnc2cc(Cl)ccc12.O=C(O)C(F)(F)F (library stock concentration (final ~1000-fold dilution): 10 mM),NF-kB SEAP reporter activity,[3]; agonist: LPS (TLR4) 0.1 ug/mL,2.67
same,NF-kB SEAP reporter activity,[3]; [6],0.269
same,NF-kB SEAP reporter activity,[3]; [7],1.18
same,NF-kB SEAP reporter activity,[3]; [8],1.87
CCN(CCO)CCCC(C)Nc1ccnc2cc(Cl)ccc12.O=S(=O)(O)O (centres undefined) (library stock concentration (final ~1000-fold dilution): 10 mM water),NF-kB SEAP reporter activity,[2]; agonist: LPS (TLR4) 0.1 ug/mL,1.41
same,NF-kB SEAP reporter activity,[2]; [6],0.252
same,NF-kB SEAP reporter activity,[2]; [7],0.864
same,NF-kB SEAP reporter activity,[2]; [8],0.763
CN(CCNc1ccnc2cc(Cl)ccc12)CCNc1ccnc2cc(Cl)ccc12.Cl.Cl.Cl,NF-kB SEAP reporter activity,[1]; [9],0.958
same,NF-kB SEAP reporter activity,[1]; [10],2.39
CN(CCNc1ccnc2cc(Cl)ccc12)CCNc1ccnc2cc(Cl)ccc12.Cl.Cl.Cl (library stock concentration (final ~1000-fold dilution): 10 mM),NF-kB SEAP reporter activity,[3]; agonist: LPS (TLR4) 0.1 ug/mL,4.28
same,NF-kB SEAP reporter activity,[3]; [6],0.547
same,NF-kB SEAP reporter activity,[3]; [7],1.63
same,NF-kB SEAP reporter activity,[3]; [8],2.17
CCN(CCO)CCCC(C)Nc1ccnc2cc(Cl)ccc12.O=S(=O)(O)O (centres undefined),NF-kB SEAP reporter activity,"[1]; library stock concentration (final ~1000-fold dilution): 10 mM water, cytotoxicity flag (confluency mask): not cytotoxic, agonist: Imiquimod (TLR7) […]",0.389
same,NF-kB SEAP reporter activity,"[1]; library stock concentration (final ~1000-fold dilution): 10 mM water, cytotoxicity flag (confluency mask): not cytotoxic, agonist: MPLA (TLR4) […]",1.3
Cc1ccc(NCCN(C)CCNc2ccnc3cc(Cl)ccc23)c2c(=O)c3ccccc3sc12 (library stock concentration (final ~1000-fold dilution): 2 mM),NF-kB SEAP reporter activity,[2]; agonist: LPS (TLR4) 0.1 ug/mL,1.45
same,NF-kB SEAP reporter activity,[2]; [6],1.04
same,NF-kB SEAP reporter activity,[2]; [7],0.845
same,NF-kB SEAP reporter activity,[2]; [8],1.06
CN(CCNCc1cn(Cc2ccc(Cl)cc2)nn1)CCNc1ccnc2cc(Cl)ccc12.O=C(O)C(F)(F)F,NF-kB SEAP reporter activity,[1]; [9],1.52
same,NF-kB SEAP reporter activity,[1]; [10],2.19
CCN(CC)Cc1cc(Nc2ccnc3cc(Cl)ccc23)ccc1O.Cl.Cl.O.O (library stock concentration (final ~1000-fold dilution): 10 mM),NF-kB SEAP reporter activity,[2]; agonist: LPS (TLR4) 0.1 ug/mL,0.419
same,NF-kB SEAP reporter activity,[2]; [6],0.184
same,NF-kB SEAP reporter activity,[2]; [7],0.719
same,NF-kB SEAP reporter activity,[2]; [8],0.633
CCN(CC)Cc1cc(Nc2ccnc3cc(Cl)ccc23)ccc1O.Cl.Cl.O.O,NF-kB SEAP reporter activity,[1]; [4],0.244
same,NF-kB SEAP reporter activity,[1]; [5],0.82
Cc1ccc(NCCN(C)CCNc2ccnc3cc(Cl)ccc23)c2c(=O)c3ccccc3sc12,NF-kB SEAP reporter activity,"[1]; library stock concentration (final ~1000-fold dilution): 2 mM, cytotoxicity flag (confluency mask): not cytotoxic, agonist: Imiquimod (TLR7) […]",0.907
same,NF-kB SEAP reporter activity,"[1]; library stock concentration (final ~1000-fold dilution): 2 mM, cytotoxicity flag (confluency mask): not cytotoxic, agonist: MPLA (TLR4) […]",1.05

# From the supplement of paper PMC10037445
